Screening results deposited in PubChem by National Center for Advancing Translational Sciences (NCATS).
An excerpt weighted towards active compounds, which were near 12% of everything screened.
G9a inh – qHTS Assay for Inhibitors of Histone Lysine Methyltransferase G9a | G9a H3K9 monomethylation, AlphaScreen, 2 h | Histone-lysine N-methyltransferase EHMT2 (Homo sapiens), Q96KQ7 | actives 8.8% (n = 350,000) | Potency, µM (doses to about 102 µM), for the others: top-dose activity, negative = inhibition, most hits filed as inhibitors; also: potency is read from the fitted curve at half-maximal effect; % is scaled to controls: 0 for no effect and ±100 for the full control effect; nearly all actives have a fitted effect of over 75% in size
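Step 1: enzyme (final 20 nM) with compound, 15 min RT. Step 2: substrate peptide 500 nM and SAM 20 uM, 2 h RT. Step 3: anti-H3K9me1 antibody and AlphaScreen beads, 10 min, then plate read.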
JMJD2A Tudor inh – qHTS Assay for Inhibitors of JMJD2A-Tudor Domain | AlphaScreen JMJD2A-Tudor / H3K4me3 peptide binding | Potency, µM (highest dose often 114 µM), for inactives: at the highest dose activity change, negative = inhibition, actives largely listed as inhibitors | actives 4.4% (n = 390,000); also: potency is read from the fitted curve at half-maximal effect; % is scaled to controls: 0 for no effect and ±100 for the full control effect; nearly all actives have a fitted effect of over 50% in size
HP1b binding inh – HTS for Inhibitors of HP1-beta Chromodomain Interactions with Methylated Histone Tails; actives 0.56% (n = 390,000); Chromobox protein homolog 1 (Homo sapiens), P83916; Potency, µM (series often up to 114 µM), for the others: at the top dose activity change, negative = inhibition, hits mostly inhibitors; AID 540317, 2011; AlphaScreen HP1-beta / biotin-H3K9me3 peptide binding; also: potency is read from the fitted curve at half-maximal effect; nearly all actives have a fitted effect of over 70% in size
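AlphaScreen: HP1-beta (50 nM) preformed 30 min with biotin-H3(1-18)K9me3 peptide (50 nM) in PBS pH 7.4, 0.01% Tween-20. Compound added for 30 min at RT, then streptavidin donor/nickel chelate acceptor beads (10 ug/mL) for 30 min.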
PLK1 PBD block – qHTS for Inhibitors of PLK1-PDB (polo-like kinase 1 - polo-box domain): Primary Screen; Serine/threonine-protein kinase PLK1 (Homo sapiens), P53350; Plk1 PBD binding of FITC phosphopeptide, fluorescence polarization; Potency, µM, for the others: max response, negative = inhibition, usual class: inhibitors; actives 2.8% (n = 360,000); AID 720504, 2013; also: potency is read from the fitted curve at half-maximal effect; series mostly up to about 57 µM; % is scaled to controls: 0 for no effect and ±100 for the full control effect; nearly all actives have a fitted effect of over 65% in size
Target sequence (P53350 whole entry, looked up, the tested form may be a part): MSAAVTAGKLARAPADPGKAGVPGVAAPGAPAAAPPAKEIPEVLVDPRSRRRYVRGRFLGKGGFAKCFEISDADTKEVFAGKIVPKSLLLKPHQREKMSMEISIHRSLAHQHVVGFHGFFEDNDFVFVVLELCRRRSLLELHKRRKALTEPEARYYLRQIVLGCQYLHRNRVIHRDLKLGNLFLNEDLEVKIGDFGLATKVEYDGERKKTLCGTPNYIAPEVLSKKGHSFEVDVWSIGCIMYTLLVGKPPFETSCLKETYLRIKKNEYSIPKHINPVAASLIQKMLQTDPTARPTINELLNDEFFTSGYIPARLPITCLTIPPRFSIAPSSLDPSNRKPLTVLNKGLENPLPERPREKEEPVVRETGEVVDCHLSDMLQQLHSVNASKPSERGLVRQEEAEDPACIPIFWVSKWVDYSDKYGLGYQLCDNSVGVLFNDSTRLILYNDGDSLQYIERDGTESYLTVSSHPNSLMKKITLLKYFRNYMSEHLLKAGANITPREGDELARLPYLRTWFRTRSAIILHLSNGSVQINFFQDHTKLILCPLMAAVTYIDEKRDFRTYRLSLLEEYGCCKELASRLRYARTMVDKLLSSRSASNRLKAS
PI5P4Ka inh – qHTS for Inhibitors of phosphatidylinositol 5-phosphate 4-kinase (PI5P4K); actives 1.2% (n = 330,000); max response, %; PI5P4Kalpha enzyme, ADP-Glo luminescence, 60 min; active compounds read low; AID 652105, 2013; active = max response of -50% or lower; inconclusive = between -30% and -50%; inactive = -30% or higher; also: value at the top dose of about 77 µM; % is scaled to controls: 0 for no effect and ±100 for the full control effect
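PI5P4Kalpha ADP-Glo assay; 5 microM ATP final; 60 min RT reaction; HEPES pH 7.4/EGTA/CHAPS, 5% DMSO; controls lacking substrate or enzyme; luminescent end-point.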
BAZ2B inh – qHTS Assay for Inhibitors of BAZ2B | Bromodomain adjacent to zinc finger domain protein 2B (Homo sapiens), Q9UIF8 | AlphaScreen BAZ2B-H3K14Ac peptide displacement | Potency, µM (highest dose often 114 µM), without a hit: top-dose activity change, negative = inhibition, actives largely listed as inhibitors | actives 4.4% (n = 360,000) | AID 504333, 2011; also: potency is read from the fitted curve at half-maximal effect; % is scaled to controls: 0 for no effect and ±100 for the full control effect; nearly all actives have a fitted effect of over 60% in size
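In this displacement format the biotinylated H3(5-23) peptide acetylated at Lys14 serves as ligand at 50 nM, with BAZ2B at 50 nM in PBS pH 7.4 containing 0.01% Tween-20. Donor and acceptor beads are 10 ug/mL final.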
* = called active by the depositor; ? = inconclusive; · = not tested or not shown; [ ] = remark or other dose. Unless noted, calls follow the shape of the dose curve; as a rule, active = well fitted curve in the direction sought with a large enough effect; inconclusive = small, poorly fitted or top-dose-only effect, or another doubt; inactive = no such curve, though single readings can be large; an effect the other way counts as inactive or inconclusive.

SMILES	G9a inh	JMJD2A Tudor inh	HP1b binding inh	PLK1 PBD block	PI5P4Ka inh	BAZ2B inh
COc1cccc(-c2nnc(-c3ccco3)o2)c1	-8%	50µM*	-2%	30µM*	-29	5%
O=C(CSc1ccc(Cl)cc1)Nc1nnc(-c2cccc([N+](=O)[O-])c2)s1	40µM*	-10%	56%	-6%	2	-8%
O=C1Cc2cc(S(=O)(=O)N3CCN(c4ccc(C(F)(F)F)cc4)CC3)ccc2N1	·	-30%[229 µM]	·	·	·	·
Cc1c(NN=C(C#N)C#N)c(=O)n(-c2ccccc2)n1C	10µM*	-5%	27%	-14%	-5	-34%
O=C(Nc1ccccc1[N+](=O)[O-])c1cncc(Br)c1	-51%	?	-11%	30µM*	0	-29%
COc1cccc(N2CCN(C(=O)c3cccc(NC4=NC5CS(=O)(=O)CC5S4)c3)CC2)c1 (stereo unspecified)	8%	-3%	52%	-6%	3	-20%
CCOC(=O)C(C)Nc1ncnc2onc(C)c12 (stereo unspecified)	0%[59 µM]	-14%	24%	·	·	7%
C=CCNCCOCCOc1ccc(C)cc1Br	3.2µM*	5µM*	?	5%	1	56µM*
CCOc1cc(/C=N/NC(=O)c2ccccn2)ccc1OC(=O)c1cccs1	7%	-16%	33%	6%	3	-1%
N/C(Cc1ccc(Cl)cc1Cl)=N\OC(=O)c1ccc(Br)o1	48%[12.7 µM]	5%	33%	-8%	-10	-19%
CC(=O)Nc1cccc(NC(=O)CSc2cn(CC(=O)N(C(C)C)C(C)C)c3ccccc23)c1	?	-15%	3%	·	·	?
CC(C)(C)C(=O)C[n+]1cccc(C(N)=O)c1	-4%	-9%	-12%	30µM*	-4	-7%
O=C(CSc1ccc(-c2ccco2)nn1)NC1CCCC1	?	8%	29%	-4%	2	2%
C/C(=N\Nc1cccc(C(=O)O)c1)c1cc2ccccc2o1	50µM*	?	-10%	-13%	8	?
CCc1cccc2c(C(=O)CCl)c[nH]c12	?	-10%	32%	24µM*	8	0%
CC1=C(C(=O)N2CCN(c3cccc(C)c3C)CC2)C2(CCCCC2)OC1=O	5%[59 µM]	-20%	21%	·	·	79µM*
COc1ccc(-c2cc3ncc(C)n3c(Nc3ncccc3C(N)=O)n2)cc1OC	19µM*	·	·	·	·	·
CC(=O)Nc1nnc(-c2ccco2)o1	7%	4µM*	8%	-5%	-10	?
CC(C)CN1CCC(C(=O)N2CCN(c3ccccc3F)CC2)CC1	10µM*	22µM*	?	3%	1	?
Cn1ncc(C(N)=O)c1NC(=S)NC(=O)c1ccc(Br)o1	18µM*	-12%	-8%	?	?	-28%
Nc1cccnc1Oc1ccccc1F	9%	-10%	1%	-14%	7	-5%
COC(=O)c1cc(Cn2nc(C(=O)O)c3ccccc3c2=O)oc1C	-3%	-6%	39%	-4%	-6	-38%
COc1ccc(-n2cnnc2SCC(=O)Nc2ccc(C(N)=O)cc2)cc1	-11%	11%	35%	2%	160	0%
CSCC[C@H](NC(=O)N1CCn2c1nc1ccccc12)C(=O)N[C@H](Cc1ccccc1)C(=O)O	-4%[12.7 µM]	?	21%	-10%	4	?
O=S(=O)(c1ccccc1)N1CCC2(CC1)CN(c1ccccn1)C2	46%[12.7 µM]	·	·	·	·	·
SMILES	G9a inh	JMJD2A Tudor inh	HP1b binding inh	PLK1 PBD block	PI5P4Ka inh	BAZ2B inh
Cc1cc(-c2csc(NC(=O)C3=COCCO3)n2)c(C)n1C	50µM*	-22%	-10%	?	-4	-3%
O=C(Cc1sc(-c2ccccc2)nc1-c1ccccc1)Nc1ccccc1	12%[12.7 µM]	-11%	26%	-4%	6	-4%
Cc1ccc(NC(=O)CSc2ncccc2C(=O)Oc2cccc([N+](=O)[O-])c2)cc1Cl	50µM*	-26%	23%	-2%	11	-8%
CC(=O)c1sc(N/N=C2\CC3CC2C(C)C3(C)C)nc1C (stereo unspecified)	40µM*	?	-12%	-25%	-4	?
CC(C)(C)NC(=O)C(c1cc2ccccc2o1)n1c(=O)c(-c2ccccc2)nc2ccccc21 (stereo unspecified)	·	·	·	-7%	12	·
O=C(/C=C/c1ccc(Cl)cc1)c1cccnc1	45µM*	-8%	24%	?	-2	-8%
O=C(NCCc1ccc(Cl)cc1)c1ccc(CS(=O)Cc2cccc(Cl)c2)o1 (stereo unspecified)	-25%[59 µM]	-16%	19%	·	·	?
Cc1ccccc1/C=N/NC(=O)Cn1cnc([N+](=O)[O-])n1	-2%	-2%	24%	-6%	1	?
CCn1c(=S)[nH]c2ccccc21	2.8µM*	79µM*	1%	-16%	3	-22%
Cc1cc(OCC(O)CN2CCN(c3ccccn3)CC2)cc(C)c1Cl (stereo unspecified)	45µM*	?	-8%	-6%	4	?
COCC(=O)Nc1ccc(N2CCOCC2)c(S(=O)(=O)Nc2ccccc2OC)c1	·	-33%	?	11µM*	?	·
CCN1CCCc2cc(CN(CCN3CCOCC3)C(=O)Nc3ccc(C)c(C)c3)ccc21	8.9µM*	28µM*	?	-18%	25	45µM*
CCc1nn2c(=O)cc(COC(=O)c3ccccc3NC(=O)COc3ccc(F)cc3)nc2s1	2%[12.7 µM]	-3%	34%	·	·	-2%
